# Article PMC5913336, “True equilibrium measurement of transcription factor-DNA binding affinities using automated polarization microscopy”
# Molecular target: T1, Optix (Drosophila melanogaster, UniProt Q95RW8 139-229)
# T1 sequence: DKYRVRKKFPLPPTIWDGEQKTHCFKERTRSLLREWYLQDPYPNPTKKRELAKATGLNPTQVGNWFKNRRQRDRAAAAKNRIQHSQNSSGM
# Test: FP; 33 mM phosphate pH 7.0, 90 mM NaCl, 0.01% Tween 20, 0.1 mM DTT, 0.5% agarose; room temperature
# Conditions: tags: N-GST (pGEX-6P-1, kept); dsDNA, one strand shown
Sequence,binding signal,Kd
AGAGTGATCGCT,9.37 Kd / Kd of best base at the position,–
ACAGTGATAGCT,3.68 Kd / Kd of best base at the position,–
AGAGTGATAACT,12.1 Kd / Kd of best base at the position,–
AGAGTGGTAGCT,39.7 Kd / Kd of best base at the position,–
AGAGTGAGAGCT,35.9 Kd / Kd of best base at the position,–
CGAGTGATAGCT,5.01 Kd / Kd of best base at the position,–
AGAGTGATACCT,2.57 Kd / Kd of best base at the position,–
GGAGTGATAGCT,2.35 Kd / Kd of best base at the position,–
AGATTGATAGCT,6.38 Kd / Kd of best base at the position,–
AGAGTGAAAGCT,1670 Kd / Kd of best base at the position,–
AGAGTAATAGCT,23.7 Kd / Kd of best base at the position,–
AGGGTGATAGCT,5.49 Kd / Kd of best base at the position,–
AGAGTGATAGCG,7.84 Kd / Kd of best base at the position,–
AGAGTGATAGGT,4.85 Kd / Kd of best base at the position,–
AGAGTGATATCT,3.39 Kd / Kd of best base at the position,–
AGAGTGATAGAT,16.1 Kd / Kd of best base at the position,–
AGAATGATAGCT,6.11 Kd / Kd of best base at the position,–

Sequence,binding signal,Kd
AGTGTGATAGCT,6.5 Kd / Kd of best base at the position,–
AGAGTCATAGCT,51.6 Kd / Kd of best base at the position,–
AGAGTGACAGCT,185 Kd / Kd of best base at the position,–
AGAGTGATAGCA,5.73 Kd / Kd of best base at the position,–
AAAGTGATAGCT,1.14 Kd / Kd of best base at the position,–
AGAGTGATGGCT,127 Kd / Kd of best base at the position,–
AGAGAGATAGCT,9.88 Kd / Kd of best base at the position,–
AGAGCGATAGCT,6.46 Kd / Kd of best base at the position,–
AGAGTGATAGCC,4.04 Kd / Kd of best base at the position,–
TGAGTGATAGCT,4.48 Kd / Kd of best base at the position,–
AGCGTGATAGCT,4.94 Kd / Kd of best base at the position,–
AGAGTGATAGCT,–,~5 nM
ATAGTGATAGCT,1.01 Kd / Kd of best base at the position,–
AGAGTTATAGCT,25 Kd / Kd of best base at the position,–
AGAGTGTTAGCT,34.8 Kd / Kd of best base at the position,–
AGAGGGATAGCT,8.18 Kd / Kd of best base at the position,–

# Molecular target: D (Drosophila melanogaster, UniProt Q24533 127-229)
# Test: as above
# Conditions: tags: N-GST (pGEX-6P-1, kept); dsDNA, one strand shown
# D, sequence (Q24533 127-229): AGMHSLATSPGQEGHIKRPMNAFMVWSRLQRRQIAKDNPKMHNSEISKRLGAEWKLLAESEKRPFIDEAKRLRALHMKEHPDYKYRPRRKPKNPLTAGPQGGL
row,Sequence,binding signal
1,CACCATTGTTCTTG,1.12 Kd / Kd of best base at the position
2,GACGATTGTTCTTG,12.4 Kd / Kd of best base at the position
3,GCCCATTGTTCTTG,1.11 Kd / Kd of best base at the position
4,GACCATTGATCTTG,31.7 Kd / Kd of best base at the position
5,GACCATTGTTTTTG,2.05 Kd / Kd of best base at the position
6,GACCATTGTTCTAG,1.95 Kd / Kd of best base at the position
